Reference: PubChem BioAssay (NCATS)
“And” between values parts separate entries of the source, which are not always exact repeats. Identical values can stand only once. Results filed as inconclusive are left out. The source made the active and inactive calls. Calls come from the whole dose curve; as a rule, active = well fitted curve in the direction sought with a large enough effect; inconclusive = small, poorly fitted or top-dose-only effect, or another doubt; inactive = no such curve, though single readings can be large; an effect the other way counts as inactive or inconclusive.

Tests used:
[1] = target: Cellular tumor antigen p53 (Homo sapiens) (UniProt P04637); test: Primary qHTS for small molecule compounds that upregulate eGFP-tagged delta133p53alpha (in N-terminal) cells. (AID 2060322); conditions: NCI-H358 eGFP-delta133p53alpha fluorescence, 24 h; activation: active compounds read high; note: nearly all actives have a fitted effect of over 75% in size; note: potency is the fitted concentration of half-maximal effect;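 for activation: series mostly up to about 56 µM; 0% = DMSO vehicle and 100% = reference activator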
Summary of the method: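 NCI-H358 cells pre-induced 24 h with 10 ng/ml doxycycline to express N-terminal eGFP-delta133p53alpha, then dosed 24 h at 37C without doxycycline; fixed, Hoechst-stained, GFP intensity by laser scanning cytometry, normalized to DMSO (0%) and 57.5 uM 5-azacytidine (100%).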

[2] = target: Aldehyde dehydrogenase, mitochondrial (Homo sapiens) (UniProt P05091); test: qHTS for Inhibitors of the Aldehyde Dehydrogenase Family (ALDH2) Primary screen (AID 2061308); note: nearly all actives have a fitted effect of over 55% in size; note: potency is the fitted concentration of half-maximal effect;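 for activity change, negative = inhibition: plate controls were vehicle for no effect and reference inhibitor for full effect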
[3] = target: Retinaldehyde dehydrogenase 3 (Homo sapiens) (UniProt P47895); test: qHTS for Inhibitors of the Aldehyde Dehydrogenase Family (ALDH1A3) Primary screen (AID 2061315);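 note: plate controls were DMSO vehicle for no effect and reference inhibitor for full effect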
[4] = target: Retinal dehydrogenase 2 (Homo sapiens) (UniProt O94788); test: qHTS for Inhibitors of the Aldehyde Dehydrogenase Family (ALDH1A2) Confirmation screens (AID 2061314); note: nearly all actives have a fitted effect of over 65% in size; note: potency is the fitted concentration of half-maximal effect
[5] = BET inhibitor-based combinations targeting novel dependencies in MECOM-rearranged (r) AML: SET-2 cell line (AID 2202231); conditions: SET-2 AML cells viability, CellTiter-Glo luminescence, 48 h; viability: active compounds read low, series mostly up to about 46 µM;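 note: plate controls were DMSO treated cells for no effect and wells without cells for full effect; nearly all actives have a fitted effect of over 35% in size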
Summary of the method: (§1)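 Each compound was tested at eleven concentrations on cells seeded at 500/well. After two days' incubation, ATP-based luminescence reported viability; responses relative to DMSO and blank wells yielded AUC and cell-line-centred Z-AUC.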

[6] = BET inhibitor-based combinations targeting novel dependencies in MECOM-rearranged (r) AML: OCI-AML3 cell line (AID 2202232); conditions: Potency: OCI-AML3 viability;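 note: series mostly up to about 46 µM; plate controls were DMSO vehicle wells for no effect and wells without cells for full effect; nearly all actives have a fitted effect of over 35% in size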
Summary of the method: as §1

[7] = BET inhibitor-based combinations targeting novel dependencies in MECOM-rearranged (r) AML: MV-4-11 cell line (AID 2202233);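 note: plate controls were DMSO for no effect and blank wells for full effect; nearly all actives have a fitted effect of over 45% in size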
Summary of the method: (§2)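 First, 500 cells per well were seeded; next, drugs were pinned as 11-point doses; then plates sat 48 hr in the incubator; finally CellTiter-Glo was added and luminescence read, with AUC and Z-AUC computed.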

[8] = BET inhibitor-based combinations targeting novel dependencies in MECOM-rearranged (r) AML: HNT-34 cell line (AID 2202234);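 note: plate controls were vehicle wells for no effect and cell-free wells for full effect; nearly all actives have a fitted effect of over 35% in size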
Summary of the method: as §2

[9] = BET inhibitor-based combinations targeting novel dependencies in MECOM-rearranged (r) AML: UCSD-AML1 cell line (AID 2202235);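 note: series mostly up to about 46 µM; plate controls were DMSO vehicle wells for no effect and blank wells for full effect; nearly all actives have a fitted effect of over 40% in size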
Summary of the method: as §2

[10] = BET inhibitor-based combinations targeting novel dependencies in MECOM-rearranged (r) AML: AML-191 cell line (AID 2202236;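 note: plate controls were vehicle wells for no effect and wells without cells for full effect; nearly all actives have a fitted effect of over 35% in size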)
Summary of the method: as §1

[11] = BET inhibitor-based combinations targeting novel dependencies in MECOM-rearranged (r) AML: AML-194 cell line (AID 2202237;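 note: plate controls were vehicle wells for no effect and wells without cells for full effect; nearly all actives have a fitted effect of over 40% in size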)
Summary of the method: as §1

[12] = target: Aldehyde dehydrogenase 1A1 (Homo sapiens) (UniProt P00352); test: qHTS for Inhibitors of the Aldehyde Dehydrogenase Family (ALDH1A1) Confirmatory screens (AID 2061316); note: nearly all actives have a fitted effect of over 65% in size; note: potency is the fitted concentration of half-maximal effect; for activity change, negative = inhibition: % is set by controls: 0 for no effect and ±100 for the full control effect

Sequence of Cellular tumor antigen p53 (Homo sapiens) (P04637 whole entry, looked up): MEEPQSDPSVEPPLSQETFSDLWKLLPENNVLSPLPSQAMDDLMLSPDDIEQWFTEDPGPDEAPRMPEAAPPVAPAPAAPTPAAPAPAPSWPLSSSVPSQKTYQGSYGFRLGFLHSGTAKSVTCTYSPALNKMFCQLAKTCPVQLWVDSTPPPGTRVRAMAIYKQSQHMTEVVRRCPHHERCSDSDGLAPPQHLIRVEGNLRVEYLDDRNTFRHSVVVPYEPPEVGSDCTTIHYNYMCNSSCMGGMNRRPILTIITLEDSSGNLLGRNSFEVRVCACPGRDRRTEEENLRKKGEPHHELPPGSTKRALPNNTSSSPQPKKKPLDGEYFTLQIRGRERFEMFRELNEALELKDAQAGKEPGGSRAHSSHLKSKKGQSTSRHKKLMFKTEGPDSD

CC(C)C[C@H](CC(=O)NO)C(=O)N[C@H](C(=O)N[C@@H](C)C(=O)NCCN)C(C)(C)C
inactive: activation [1] 3.67% | activity change, negative = inhibition [2] 1.06% [at 11.2 µM] | activity change, negative = inhibition [3] -12.1% [at 11.2 µM]

C=C1C[C@]23C[C@H]1CC[C@H]2[C@@]12CC[C@H](O)[C@@](C)(C(=O)O1)[C@H]2[C@@H]3C(=O)O
inactive: activation [1] 5.34% | Potency [2] | Potency [3]

CC(=O)O[C@H](C[C@@H](C)[C@H]1C(=O)[C@H](O)[C@@]2(C)[C@@H]3CCC4C(C)(C)[C@@H](O[C@@H]5OC[C@H](O)[C@H](O)[C@H]5O)CC[C@@]45C[C@@]35CC[C@]12C)[C@@H]1OC1(C)C (stereo partly drawn)
inactive: activation [1] 8.04% | Potency [2] | Potency [3]

COCC1OC(n2cnc3c(=O)[nH]cnc32)C(O)C1O (stereo not drawn)
inactive: activation [1] 6.11% | Potency [2] | Potency [3]

C[C@@H]1O[C@@H](O[C@H]2[C@@H]3C=CO[C@@H](O[C@@H]4O[C@H](CO)[C@@H](O)[C@H](O)[C@H]4O)[C@@H]3[C@@]3(CO)O[C@@H]23)[C@H](OC(=O)/C=C/c2ccc(O)cc2)[C@H](O)[C@H]1O
inactive: activation [1] 6.87% | Potency [2] | Potency [3]

COC(=O)Cc1cc2c(c([N+](=O)[O-])c1)N(C(=O)CC[C@H](N)C(=O)O)CC2
inactive: activation [1] -7.67% | Potency [2] | Potency [4] | Potency [3]

COc1c(C)c(OCC(O)C(C)(C)O)cc2c1CNC2=O (stereo not drawn)
inactive: activation [1] -1.79% | Potency [2] | Potency [3]

C[C@H](O)[C@H](O)/C=C/c1cccc(O)c1CO
inactive: activation [1] -15.3% | Potency [2] | Potency [3]

CC1(C)OC[C@H](NC(=O)Nc2ccc(Br)cc2Br)[C@H](c2ccccc2)O1
inactive: Potency [2] | Potency [3]
active: Potency [1] 19 µM

CC(=O)O[C@@H]1[C@@H](O)[C@H](O[C@H]2CC[C@]34C[C@]35CC[C@]3(C)[C@@H]([C@@]6(C)CC[C@@H](C(C)(C)O)O6)[C@@H](O)C[C@@]3(C)[C@@H]5C[C@H](O[C@@H]3O[C@H](CO)[C@@H](O)[C@H](O)[C@H]3O)[C@H]4C2(C)C)OC[C@H]1O
inactive: activation [1] 15% | Potency [2] | Potency [3]

CC1CCC2(C)C(CC(O)C(O)C23CO3)C1(C)CCC1=CC(O)OC1=O (stereo not drawn)
inactive: activation [1] -2.29% | Potency [2] | Potency [3]

N#Cc1c(O)c2c(-c3ccc(-c4ccccc4O)cc3)csc2[nH]c1=O
inactive: activation [1] 4.35% and -11.5% | Potency [3] | viability [5] 120% | Potency [6] | Potency [7] | Potency [8] | Potency [9] | Potency [10] | Potency [11]
active: Potency [2] 17.8 µM | Potency [4] 12.7 µM

COc1ccc(/C=C/C(=O)O[C@@H]2[C@@H](O)[C@H](C)O[C@@H](O[C@H]3[C@@H]4C=CO[C@@H](O[C@H]5O[C@@H](CO)[C@H](O)[C@@H](O)[C@@H]5O)[C@@H]4[C@@]4(CO)O[C@@H]34)[C@@H]2OC(C)=O)cc1
inactive: activation [1] -12.5% | Potency [2] | Potency [3]

CC(=O)OC[C@]12[C@@H](OC(=O)c3ccoc3)C[C@@H]3[C@@H](OC(C)=O)[C@]1(OC3(C)C)[C@@](C)(O)C[C@H](OC(=O)c1ccoc1)[C@@H]2OC(=O)c1ccoc1
inactive: activation [1] -9.16% | Potency [2] | Potency [3]

CNC(=O)[C@H]1O[C@@H](n2cnc3c(NCc4ccc(N)c(I)c4)ncnc32)[C@H](O)[C@@H]1O
inactive: activation [1] 4.33% | activity change, negative = inhibition [2] 0.813% [at 11.2 µM] | activity change, negative = inhibition [3] 4.83% [at 11.2 µM]

CC1(C)CC[C@]2(C(=O)O[C@@H]3O[C@H](CO)[C@@H](O)[C@H](O)[C@H]3O)CC[C@]3(C)C(=CCC4[C@@]5(C)C[C@@H](O)[C@H](O)[C@@](C)(CO)C5CC[C@]43C)C2[C@@H]1O (stereo partly drawn)
inactive: activation [1] 8.93% | Potency [2] | Potency [4] | Potency [3]

CN1CCN(c2ccc(Nc3cc(-c4cccc(-n5ccc6cc(C7CC7)cc(F)c6c5=O)c4CO)cn(C)c3=O)nc2)CC1
inactive: activation [1] 2.68% | Potency [2] | Potency [3]

C/C=C1\[C@H](O[C@@H]2O[C@H](CO)[C@@H](O)[C@H](O)[C@H]2O)OC=C(C(=O)O)[C@H]1CC(=O)OCCc1ccc(O)cc1
inactive: activation [1] 0.763% | Potency [2] | Potency [3]

Cc1ccc(CNc2ncnc3ccc(-c4ccc(CO)o4)cc23)o1
active: Potency [12] 4 µM
inactive: activation [1] -4.46% | Potency [2] | Potency [4] | Potency [3]

Nc1nc(Nc2ccc3c(c2)CCC(N2CCCC2)CC3)nn1-c1cc2c(nn1)-c1ccccc1CCC2 (stereo not drawn)
active: Potency [1] 26.9 µM
inactive: Potency [2] | Potency [3]

COc1cc(O)c2c(c1)C1=CC(O)C(O)CC1(C)OC2=O (stereo not drawn)
inactive: activation [1] 2.29% | Potency [2] | Potency [3]

CC(C)CC1(C(=O)OCc2ccc(O[C@@H]3O[C@H](CO)[C@@H](O)[C@H](O)[C@H]3O)cc2)CC(=O)OC(C(=O)O)CC(=O)OCC2OC(O1)C(OC(=O)/C=C/c1ccc(O)cc1)C(O)C2O (stereo partly drawn)
inactive: activation [1] 3.05% | Potency [2] | Potency [3]

CC1(C)C2CCC1(C)C(OC(=O)C(O)(CC(=O)O)CC(=O)O)C2 (stereo not drawn)
inactive: activation [1] -24.4% | Potency [2] | Potency [4] | Potency [3] | Potency [12]
